Screening results: PubChem BioAssay, National Center for Advancing Translational Sciences (NCATS)
Most compounds without a hit are left out; they make up all but 9.9% or so of the library.
JMJD2E inh – JMJD2E (human) inhibition; JMJD2E catalytic domain, FDH-coupled NADH fluorescence (FDH is formaldehyde dehydrogenase); Potency, µM (doses to about 57.1 µM), for inactives: at the highest dose activity change, negative = inhibition, usual class: inhibitors; actives 1.6% (n = 230,000); active = well fitted inhibition curve with a large enough effect, not every such curve was filed as active; inconclusive = small, poorly fitted or top-dose-only effect, or another doubt; inactive = no such curve, though single readings can be large or run the other way;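 also: 0% = wells with enzyme and -100% = buffer wells without enzyme; nearly all actives have a fitted effect of over 50% in size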
Tau ThT inhib – tau fibrillization inhibition (ThT binding); actives 2.1% (n = 270,000); recombinant tau K18 P301L, heparin-induced fibrillization, ThT fluorescence; Potency, µM (top dose mostly 57.4 µM), inactives show at the top dose activity, negative = inhibition, actives largely listed as inhibitors; P10636; AID 1460; also: nearly all actives have a fitted effect of over 55% in size
Target sequence (P10636 561-689 P618L limits assumed): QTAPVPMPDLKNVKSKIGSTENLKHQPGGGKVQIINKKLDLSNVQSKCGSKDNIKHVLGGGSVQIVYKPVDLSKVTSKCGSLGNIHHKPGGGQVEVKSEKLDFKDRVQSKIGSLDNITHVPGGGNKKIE
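Tau K18 P301L fragment (15 uM unlabeled plus 0.24 uM Alexa 594-labeled) in 100 mM sodium acetate pH 7 with compound, fibrillization induced by 20 uM heparin for 6 hr at 37 C. Thioflavin T (30 uM) added, fluorescence read after 1 hr (ex 450, em 510 nm).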
ALDH1A1 block – blocks purified human ALDH1A1 activity | Purified ALDH1A1, NADH fluorescence, propionaldehyde substrate | AID 1030 | P00352 | actives 7.3% (n = 220,000) | Potency, µM (highest dose often 75.3 µM), without a hit: at the top dose activity, negative = inhibition, hits mostly inhibitors; active = well fitted inhibition curve with a large enough effect, not every such curve was filed as active; inconclusive = small, poorly fitted or top-dose-only effect, or another doubt; inactive = no such curve, though single readings can be large or run the other way;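 also: plate controls were no enzyme wells and a reference inhibitor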
Target sequence (P00352 whole entry, looked up): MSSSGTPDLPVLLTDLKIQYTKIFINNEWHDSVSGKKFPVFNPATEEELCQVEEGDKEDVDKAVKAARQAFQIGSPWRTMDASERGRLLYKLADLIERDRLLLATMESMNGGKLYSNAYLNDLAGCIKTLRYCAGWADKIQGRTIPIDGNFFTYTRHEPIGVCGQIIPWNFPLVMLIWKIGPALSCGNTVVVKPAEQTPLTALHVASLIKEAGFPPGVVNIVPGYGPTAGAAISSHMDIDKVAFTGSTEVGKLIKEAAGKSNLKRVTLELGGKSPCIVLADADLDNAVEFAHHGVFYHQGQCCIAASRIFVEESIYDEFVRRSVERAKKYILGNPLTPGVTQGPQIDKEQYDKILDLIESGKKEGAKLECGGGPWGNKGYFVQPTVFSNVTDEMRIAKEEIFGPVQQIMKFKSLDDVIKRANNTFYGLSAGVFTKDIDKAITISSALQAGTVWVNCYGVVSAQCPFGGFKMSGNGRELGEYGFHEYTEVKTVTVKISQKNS
Tau FP inhib – tau fibrillization inhibition (FP); P10636; Potency, µM (doses to about 57.7 µM), inactives show at the highest dose activity, negative = inhibition, most hits filed as inhibitors; actives 0.39% (n = 280,000); K18 P301L tau heparin fibrillization, Alexa594 FP, 6 h; also: nearly all actives have a fitted effect of over 55% in size
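Human K18 P301L fragment (15 uM unlabeled plus 0.24 uM Alexa 594-labeled) in 100 mM sodium acetate pH 7 with compound, aggregation induced by 20 uM heparin for 6 hr at 37 C. ThT (30 uM) added for 1 hr, then Alexa 594 FP read.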
HPGD block – blocks human HPGD enzyme activity; Potency, µM, without a hit: top-dose activity change, negative = inhibition, actives largely listed as inhibitors; AID 894; actives 4.3% (n = 150,000); purified HPGD, NADH fluorescence kinetic, PGE2 substrate; active = well fitted inhibition curve with a large enough effect, not every such curve was filed as active; inconclusive = small, poorly fitted or top-dose-only effect, or another doubt; inactive = no such curve, though single readings can be large or run the other way
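20 nM HPGD preincubated 15 min at room temperature with compound in 50 mM Tris-HCl pH 8, 0.01% Tween 20. Started with 1 mM NAD+ and 30 uM prostaglandin E2; NADH fluorescence (360/450 nm) read 5 times over 30-s intervals, last minus first.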
Tau fluor cs – counter-screen for tau fibril formation inhibitors | tau K18 P301L (four-repeat tau fragment) Alexa594 fluorescence, heparin fibrillization | Potency, µM (doses to about 57.7 µM), inactives show at the highest dose activity change, negative = decrease | actives 0.93% (n = 280,000); also: nearly all actives have a fitted effect of over 55% in size
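Human K18 P301L tau (15 uM unlabeled plus 0.24 uM Alexa 594-labeled, final) in 100 mM sodium acetate pH 7 was mixed with compound and 20 uM heparin and incubated 6 hr at 37 C.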
The depositor's hits bear a star; [ ] = remark or other dose. Unless noted, calls follow the shape of the dose curve; as a rule, active = well fitted curve in the direction sought with a large enough effect; inconclusive = small, poorly fitted or top-dose-only effect, or another doubt; inactive = no such curve, though single readings can be large; an effect the other way counts as inactive or inconclusive. Unless noted, % is scaled to controls: 0 for no effect and ±100 for the full control effect; potency is read from the fitted curve at half-maximal effect.

Results for COc1ccc2cnn(-c3ccc(OC(F)(F)Cl)cc3)c(=O)c2c1OC ?
JMJD2E inh: inconclusive; Tau ThT inhib: -6.7%; ALDH1A1 block: 2.0%; Tau FP inhib: -9.2%; Tau fluor cs: 0.3%

How did CCN1C(=S)SC(=O)C1=C1C=C(C)N(CCO)C(C)=C1 do in these assays?
JMJD2E inh: -12.4%; Tau ThT inhib: inconclusive; ALDH1A1 block: 15.8µM*; Tau FP inhib: 4.3%; HPGD block: inconclusive; Tau fluor cs: -4.3%

What do the screens show for `O=C(Nc1nc2ccccc2n1CCN1CCOCC1)c1cn(-c2ccccc2)nc1-c1ccccc1`?
JMJD2E inh: 25.1µM*; Tau ThT inhib: 0.8%; ALDH1A1 block: inconclusive; Tau FP inhib: -10.8%; HPGD block: inconclusive; Tau fluor cs: inconclusive

How did COc1ccc([C@@H](Nc2ncccn2)c2cc3c(cc2O)OCO3)cc1 do in these assays?
ALDH1A1 block: -12.2%[13.5 µM]; HPGD block: -21.1%

What do the screens show for `Nc1nc2ccc(C(=O)NCCOC(=O)C3CCCCC3)cc2s1`?
JMJD2E inh: -10.2%; Tau ThT inhib: -16.8%; ALDH1A1 block: 10µM*; Tau FP inhib: -7.8%; Tau fluor cs: -23.0%

What do the screens show for `N#CC1=C(N)OC2=C(CCC/C2=C/c2ccoc2)C1c1ccoc1` (stereo not given)?
JMJD2E inh: 25.1µM*; Tau ThT inhib: 28.2µM*; ALDH1A1 block: inconclusive; Tau FP inhib: inconclusive; HPGD block: inconclusive; Tau fluor cs: -21.2%

How did ON1C(c2ccc(Cl)cc2Cl)N(O)[C@H]2CCCC[C@H]21 (stereo not given in full) do in these assays?
JMJD2E inh: -7.5%; Tau ThT inhib: -2.5%; ALDH1A1 block: 1.8%; Tau FP inhib: -1.9%; HPGD block: -16.9%; Tau fluor cs: -5.2%

How did CCOc1cc(Br)c(C2C(C(=O)OC)=C(C)NC3=C2C(=O)c2ccccc23)cc1OCC (stereo not given) do in these assays?
Tau ThT inhib: inconclusive; Tau FP inhib: 11.4%; Tau fluor cs: inconclusive

How did COc1ccccc1CNC(=O)c1cc2c(=O)n(Cc3cccs3)ccc2nc1C do in these assays?
Tau ThT inhib: -8.2%; Tau FP inhib: 11.1%; Tau fluor cs: -1.2%

What do the screens show for `CCc1nc2sc3c(c2c(=O)n1N)CC(C)(C)OC3`?
JMJD2E inh: 10.6%; Tau ThT inhib: 5.2%; ALDH1A1 block: 10.9%; Tau FP inhib: 7.0%; HPGD block: -0.7%; Tau fluor cs: 5.4%

Results for CCOc1cc(C2CC(=O)N3CN(C4CCCCC4)CSC3=C2C#N)ccc1O (stereo not given) ?
JMJD2E inh: inconclusive; Tau ThT inhib: 14.1µM*; ALDH1A1 block: 6.31µM*; Tau FP inhib: inconclusive; HPGD block: 25.1µM*; Tau fluor cs: -25.5%

Results for Cc1ccc2c(c1)Sc1ccccc1CC2=O ?
JMJD2E inh: inconclusive; Tau ThT inhib: 9.2%; ALDH1A1 block: 17.8µM*; Tau FP inhib: 0.6%; HPGD block: 25.1µM*; Tau fluor cs: 2.1%

How did COc1ccc(N=C2S/C(=C\c3ccc(OC(C)C(=O)O)c(OC)c3)C(=O)N2CCc2c[nH]c3ccccc23)cc1 (stereo not given) do in these assays?
JMJD2E inh: -7.6%; Tau ThT inhib: 28.2µM*; ALDH1A1 block: 14.1µM*; Tau FP inhib: -2.1%; Tau fluor cs: inconclusive

How did Cc1cc(-c2nn(-c3ccccc3F)cc2CNCCc2cnc[nH]2)c(C)s1 do in these assays?
JMJD2E inh: -3.3%; Tau ThT inhib: -19.5%; ALDH1A1 block: 14.1µM*; Tau FP inhib: -1.9%; Tau fluor cs: -13.0%

Results for COc1ccc(NC(=O)C2C3C=CC(C3)C2C(=O)NCc2ccco2)cc1 (stereo not given) ?
JMJD2E inh: 0.2%; Tau ThT inhib: -8.0%; ALDH1A1 block: -14.8%; Tau FP inhib: -4.0%; HPGD block: 25.1µM*; Tau fluor cs: -0.9%

What do the screens show for `O=C(NNc1cccc(Cl)n1)Nc1cccc(C(F)(F)F)c1`?
JMJD2E inh: 6.7%; Tau ThT inhib: -2.7%; ALDH1A1 block: 20µM*; Tau FP inhib: 4.3%; HPGD block: -16.5%; Tau fluor cs: -5.1%

What do the screens show for `CCOc1ccc(NC(=O)CSc2cn(CC(=O)N3CCOCC3)c3ccccc23)cc1`?
Tau ThT inhib: -11.0%; Tau FP inhib: -5.4%; Tau fluor cs: -11.2%

How did CCN(CC)S(=O)(=O)c1ccc(NC(=O)CSc2cccc[n+]2[O-])cc1 do in these assays?
JMJD2E inh: inconclusive; Tau ThT inhib: -0.7%; ALDH1A1 block: 22.4µM*; Tau FP inhib: -3.7%; HPGD block: -11.8%; Tau fluor cs: -3.9%

How did O=C(c1ccc(Oc2ccccc2)cc1)C1CCCN(C(=O)c2cnccn2)C1 (stereo not given) do in these assays?
JMJD2E inh: -19.2%; Tau ThT inhib: -11.2%; Tau FP inhib: -1.7%; Tau fluor cs: -14.3%

Results for CCCN1C(=O)C(O)(C2CC(=O)CC(C)(C)O2)c2ccccc21 (stereo not given) ?
JMJD2E inh: 0.3%; Tau ThT inhib: -5.4%; ALDH1A1 block: 0.794µM*; Tau FP inhib: 2.3%; HPGD block: -1.1%; Tau fluor cs: -3.5%

How did COc1ccc(CCNC(=O)C2CCN(S(=O)(=O)N3CCCCCC3)CC2)cc1OC do in these assays?
JMJD2E inh: 3.6%; Tau ThT inhib: -20.8%; ALDH1A1 block: 7.94µM*; Tau FP inhib: -3.4%; HPGD block: -7.1%; Tau fluor cs: -9.4%

What do the screens show for `Cc1cccc(OCc2ccc(-c3nc(C#N)c(NCCN(C)C)o3)o2)c1`?
Tau ThT inhib: -5.4%; Tau FP inhib: inconclusive; Tau fluor cs: inconclusive

Results for COc1ccc(C(=O)NC(=S)Nc2ccc(N3CCOCC3)c(Cl)c2)cc1[N+](=O)[O-] ?
JMJD2E inh: 3.8%; Tau ThT inhib: 0.1%; ALDH1A1 block: 5.5%; Tau FP inhib: 0.5%; HPGD block: 8.91µM*; Tau fluor cs: -3.9%

Results for CCC(C)NC(=O)Nc1ccc(Br)cc1 (stereo not given) ?
JMJD2E inh: 1.1%; Tau ThT inhib: -5.7%; ALDH1A1 block: 4.6%; Tau FP inhib: 0.8%; Tau fluor cs: -10.5%

Results for CCCCCCNC1=NCCS1 ?
JMJD2E inh: 6.1%; Tau ThT inhib: 1.0%; ALDH1A1 block: 3.0%; Tau FP inhib: -1.3%; Tau fluor cs: 1.6%

Results for CCOC(=O)C1=C(NC(=S)NC(=O)c2ccccc2)c2ccccc2CC1C(C)C (stereo not given) ?
JMJD2E inh: -1.0%; Tau ThT inhib: -11.3%; ALDH1A1 block: 15µM*; Tau FP inhib: -7.1%; HPGD block: -14.9%; Tau fluor cs: -21.4%
